Measurements published in PubChem BioAssay AID1508622 (National Center for Advancing Translational Sciences (NCATS), 2021).
Calls of active or inactive are those of the source. Calls follow the shape of the dose curve; as a rule, active = well fitted activation curve with a large enough effect; inconclusive = small, poorly fitted or top-dose-only effect; inactive = no such curve, though single readings can be large or run the other way.

experiment: Confirmatory qHTS for Identification of Small Molecule Activators of Huntingtin-Antisense Promoter Activity; details: HEK293 HTT-AS promoter firefly luciferase reporter, 24 h; series mostly up to 57.5 µM; activity change, positive = activation: at the top concentration
Outline: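 Activity normalized between vehicle control (0%) and zero RLU (-100%) from firefly luminescence (Dual-Glo). Compounds, up to 57.5 uM final, incubated 24 h at 37C on HEK293 reporter cells plated 24 h earlier.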
Potency is read from the fitted curve at half-maximal effect.

Activity change, positive = activation, inactive:
COc1ccc(S(=O)(=O)NCCc2sc3nc(-c4ccc(C)cc4)nn3c2C)cc1F -64.4%
O=C(CCNS(=O)(=O)c1ccc2c(c1)CCN2C(=O)C1CC1)N1CCN(c2ccc(F)cc2)CC1 -24.2%
COCCNc1nc2c(c(=O)n(C)c(=O)n2C)n1Cc1c(F)cccc1Cl -54.3%
O=C(CN1C(=O)C2(SCC(=O)N2c2ccc(F)c(F)c2)c2ccccc21)Nc1cccc(Cl)c1 (centres undefined) -40.2%
Cc1cc(Nc2cccc(C(F)(F)F)c2)nc2ccc(NC(=O)c3cccnc3)cc12 -71.9%
O=C(NCCCN1CCN(c2ccccc2)CC1)c1ccc2nc(CCc3ccccc3)oc2c1 -82.1%
COc1ccccc1N=c1scc(-c2ccc(S(=O)(=O)N3CCCC3)cc2)n1C -78%
CC1CCCCN1S(=O)(=O)c1ccc2c(c1)oc(=O)n2CC(=O)Nc1ccc(Cl)cc1 (centres undefined) -38.9%
CC(=O)N1CCc2c(sc(NC(=O)CSc3ccccc3)c2-c2nc3ccccc3s2)C1 -67.3%
CCc1ccc(CNC(=O)c2sc3ncccc3c2-n2c(C)ccc2C)cc1 -42.3%
COc1ccc(NC(=O)Cn2nc(-c3ccncc3)ccc2=O)cc1Cl -6.93%
O=C(NCC(c1cccnc1)N1CCN(Cc2ccccc2)CC1)C(=O)Nc1ccc(Cl)cc1 (centres undefined) -33.1%
Cc1cccc(NC(=O)c2c(NC(=O)C(F)(F)F)sc3c2CCCCC3)c1 -96.1%
Cc1ccc(CN2CCSc3ccc(C(=O)NCC(C)c4ccccc4)cc32)cc1 (centres undefined) 7.41%
Cc1ccc(Cl)cc1N1CCN(C(=O)Cn2cnc3nc4c(cc3c2=O)CCCC4)CC1 -39.4%
COc1ccc(NS(=O)(=O)c2ccc3c(c2)CCN3C(=O)C2CC2)cc1OC -96.5%
COc1ccc(NC(=O)Cn2c(SCc3ccc(F)cc3)nc3cccnc32)cc1OC -27.2%
Cc1cccc(C)c1NC(=O)c1ccc2nc(CCc3ccccc3)oc2c1 -26.4%
CCCc1cc(N2CCN(c3cccc(C)c3C)CC2)n2cnnc2n1 -72.5%
COc1cccc(-c2nc(CS(=O)CC(=O)N3CCN(c4cccc(C(F)(F)F)c4)CC3)c(C)o2)c1 (centres undefined) -59.5%
CCc1cccc2sc(N3CCN(C(=O)c4cc5ccccc5cc4OC)CC3)nc12 -25.8%
COc1ccc(C(=O)NCCSc2c(C)[nH]c3ccccc23)cc1 -24%
CCc1cccc(C)c1NC(=O)Cn1cc2c(n1)CCCC2 -85.6%
Cc1ccc(-c2ncn(-c3ccc(Nc4nccc(-c5cccc(N6CCOCC6)c5)n4)cc3)n2)cn1 -91.3% [at 115 µM]
Cc1cccc(N2CCN(S(=O)(=O)c3ccc(F)c(C(=O)Nc4cccc(Cl)c4C)c3)CC2C)c1 (centres undefined) -17.7%
O=C(Nc1cc(Cl)cc(Cl)c1)c1ccc(F)c(S(=O)(=O)N2CCc3ccccc32)c1 -91.7%
CCCCN1C(C(=O)c2ccccc2)=C(OC(C)=O)c2ccccc2S1(=O)=O -45.9%
CCOC(=O)c1cc(-c2ccccc2)n(CCC(=O)Nc2ccc(OC)c(Cl)c2)c1C -18.6%
COc1cc2c(cc1OC)C(COc1ccc(C(C)C)cc1)N(C(=O)COc1ccccc1)CC2 (centres undefined) -20.4%
CCOCCCNC(=O)c1c[nH]c2ccc(S(=O)(=O)N(C)c3ccc(Cl)cc3F)cc2c1=O -34.5%
COc1ccc(OC)c(-c2nnc3ccc(-c4ccc(OC)c(O[C@@H]5CCOC5)c4)nn23)c1 -32.3%
Cc1ccc(-c2nc(S(=O)(=O)c3ccccc3)c(SCC(=O)NC3CCCCC3)o2)cc1 -23.6%
COc1cccc(Cn2c(SCc3ccc(C(=O)N4CCC(C)CC4)cc3)nc3ccncc32)c1 -25.6%
CC1Cc2cc(S(=O)(=O)N(Cc3ccccc3)C(C)C)ccc2N1C(=O)C1CCC1 (centres undefined) -68.9%
COc1ccc(C(C)n2c(C)c3c(C)nnc(C)c3c2C)cc1 (centres undefined) -16.4%
COc1ccc(NC(=O)CN2CCCN(S(=O)(=O)c3ccc(Br)cc3)CC2)c(OC)c1 -29.8%
CSc1ccc(CCNc2ncnc3onc(C)c23)cc1 -77.5%
O=C(c1cccs1)N(Cc1cccnc1)c1nc2ccc(F)cc2s1 -81.4%

Potency, active:
Cc1[nH]c2ccccc2c1CCNCc1ccc(C=CC(=O)NO)cc1 1.9 µM
